Experiments:
[1] = tested on: Tyrosine-protein kinase ABL1 (Homo sapiens), P00519 [T315I]; settings: at 1 µM
[2] = tested on: Tyrosine-protein kinase ABL1 (Homo sapiens), P00519 [Y253F]; settings: at 0.1 µM
[3] = tested on: Tyrosine-protein kinase ABL1 (Homo sapiens), P00519 [Y253F]; settings: at 1 µM
[4] = biological target: Tyrosine-protein kinase ABL1 (Homo sapiens) (UniProt P00519); settings: at 0.1 µM
[5] = biological target: Tyrosine-protein kinase ABL1 (Homo sapiens) (UniProt P00519); settings: at 1 µM
[6] = biological target: ALK tyrosine kinase receptor (Homo sapiens) (UniProt Q9UM73); settings: at 0.1 µM
[7] = biological target: ALK tyrosine kinase receptor (Homo sapiens) (UniProt Q9UM73); settings: at 1 µM
[8] = biological target: Tyrosine-protein kinase ABL2 (Homo sapiens) (UniProt P42684); settings: at 0.1 µM
[9] = biological target: Tyrosine-protein kinase ABL2 (Homo sapiens) (UniProt P42684); settings: at 1 µM
[10] = biological target: Tyrosine-protein kinase receptor UFO (Homo sapiens) (UniProt P30530); settings: at 0.1 µM;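 further: values are mean percent inhibition of AXL from the GSK PKIS screen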
Sequence of Tyrosine-protein kinase receptor UFO (Homo sapiens) (P30530 whole entry): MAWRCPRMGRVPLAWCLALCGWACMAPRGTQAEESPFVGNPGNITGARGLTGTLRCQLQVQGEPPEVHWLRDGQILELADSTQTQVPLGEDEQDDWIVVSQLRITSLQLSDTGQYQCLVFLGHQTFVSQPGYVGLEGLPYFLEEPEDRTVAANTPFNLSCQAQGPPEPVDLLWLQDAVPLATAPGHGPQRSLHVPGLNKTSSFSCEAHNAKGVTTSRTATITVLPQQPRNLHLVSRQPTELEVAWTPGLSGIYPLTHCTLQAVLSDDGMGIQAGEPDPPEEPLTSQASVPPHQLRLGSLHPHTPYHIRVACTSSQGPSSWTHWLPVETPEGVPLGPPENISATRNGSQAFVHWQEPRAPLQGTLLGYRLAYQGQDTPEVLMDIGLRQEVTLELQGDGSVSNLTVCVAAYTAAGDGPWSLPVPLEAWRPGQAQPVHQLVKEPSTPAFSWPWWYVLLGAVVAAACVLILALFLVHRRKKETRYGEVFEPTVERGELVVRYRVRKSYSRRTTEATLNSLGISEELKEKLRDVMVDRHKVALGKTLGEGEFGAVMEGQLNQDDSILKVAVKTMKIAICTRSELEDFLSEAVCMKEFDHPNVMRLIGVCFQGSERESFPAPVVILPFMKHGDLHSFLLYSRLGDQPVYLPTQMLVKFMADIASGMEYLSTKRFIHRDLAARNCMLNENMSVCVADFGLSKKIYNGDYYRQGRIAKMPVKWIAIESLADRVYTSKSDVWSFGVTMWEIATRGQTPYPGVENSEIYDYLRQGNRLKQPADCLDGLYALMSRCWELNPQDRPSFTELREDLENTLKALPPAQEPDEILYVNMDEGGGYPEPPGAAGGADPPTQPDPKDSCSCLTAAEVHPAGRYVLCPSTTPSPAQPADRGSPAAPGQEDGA

Sequence of ALK tyrosine kinase receptor (Homo sapiens) (Q9UM73 19-1620 limits assumed): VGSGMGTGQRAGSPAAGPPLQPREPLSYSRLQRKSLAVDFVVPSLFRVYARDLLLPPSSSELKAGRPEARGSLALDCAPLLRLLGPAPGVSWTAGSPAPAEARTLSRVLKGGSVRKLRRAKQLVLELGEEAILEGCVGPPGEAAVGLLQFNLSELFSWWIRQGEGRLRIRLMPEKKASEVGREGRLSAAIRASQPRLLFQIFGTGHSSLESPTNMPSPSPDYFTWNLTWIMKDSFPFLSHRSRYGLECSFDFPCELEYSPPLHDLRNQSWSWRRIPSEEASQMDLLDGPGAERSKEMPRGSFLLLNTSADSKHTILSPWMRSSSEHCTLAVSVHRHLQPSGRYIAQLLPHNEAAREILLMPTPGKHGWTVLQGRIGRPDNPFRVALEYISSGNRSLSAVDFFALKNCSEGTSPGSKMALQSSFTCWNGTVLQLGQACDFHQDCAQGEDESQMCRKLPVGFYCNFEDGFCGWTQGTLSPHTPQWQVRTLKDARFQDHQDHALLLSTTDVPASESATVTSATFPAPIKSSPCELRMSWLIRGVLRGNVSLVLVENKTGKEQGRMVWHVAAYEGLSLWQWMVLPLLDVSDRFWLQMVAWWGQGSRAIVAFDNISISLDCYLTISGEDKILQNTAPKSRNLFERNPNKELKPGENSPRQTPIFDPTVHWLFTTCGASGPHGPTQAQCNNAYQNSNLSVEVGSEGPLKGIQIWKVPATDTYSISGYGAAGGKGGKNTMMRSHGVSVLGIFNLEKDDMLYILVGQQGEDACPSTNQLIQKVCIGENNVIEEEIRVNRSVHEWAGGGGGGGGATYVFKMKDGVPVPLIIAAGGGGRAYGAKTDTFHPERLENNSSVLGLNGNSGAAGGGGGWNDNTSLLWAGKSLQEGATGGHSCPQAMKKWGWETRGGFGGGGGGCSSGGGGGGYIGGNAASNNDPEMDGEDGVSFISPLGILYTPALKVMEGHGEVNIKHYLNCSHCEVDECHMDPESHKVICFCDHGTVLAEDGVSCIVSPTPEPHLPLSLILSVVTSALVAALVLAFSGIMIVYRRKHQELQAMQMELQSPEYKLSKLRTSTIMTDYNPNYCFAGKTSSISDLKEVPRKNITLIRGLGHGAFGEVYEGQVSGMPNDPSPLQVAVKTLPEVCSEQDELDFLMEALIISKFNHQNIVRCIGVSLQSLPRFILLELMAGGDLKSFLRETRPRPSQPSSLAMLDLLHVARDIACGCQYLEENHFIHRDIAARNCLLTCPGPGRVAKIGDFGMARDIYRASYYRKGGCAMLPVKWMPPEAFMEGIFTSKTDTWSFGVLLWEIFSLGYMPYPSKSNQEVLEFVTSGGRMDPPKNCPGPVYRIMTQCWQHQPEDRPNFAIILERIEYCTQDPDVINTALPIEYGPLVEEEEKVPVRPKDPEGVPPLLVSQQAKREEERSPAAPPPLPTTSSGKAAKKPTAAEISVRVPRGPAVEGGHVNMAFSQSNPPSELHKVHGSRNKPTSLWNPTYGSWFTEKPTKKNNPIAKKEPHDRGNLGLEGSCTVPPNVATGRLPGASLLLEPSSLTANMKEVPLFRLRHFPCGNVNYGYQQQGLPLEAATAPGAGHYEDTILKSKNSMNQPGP
Sequence of Tyrosine-protein kinase ABL2 (Homo sapiens) (P42684 whole entry): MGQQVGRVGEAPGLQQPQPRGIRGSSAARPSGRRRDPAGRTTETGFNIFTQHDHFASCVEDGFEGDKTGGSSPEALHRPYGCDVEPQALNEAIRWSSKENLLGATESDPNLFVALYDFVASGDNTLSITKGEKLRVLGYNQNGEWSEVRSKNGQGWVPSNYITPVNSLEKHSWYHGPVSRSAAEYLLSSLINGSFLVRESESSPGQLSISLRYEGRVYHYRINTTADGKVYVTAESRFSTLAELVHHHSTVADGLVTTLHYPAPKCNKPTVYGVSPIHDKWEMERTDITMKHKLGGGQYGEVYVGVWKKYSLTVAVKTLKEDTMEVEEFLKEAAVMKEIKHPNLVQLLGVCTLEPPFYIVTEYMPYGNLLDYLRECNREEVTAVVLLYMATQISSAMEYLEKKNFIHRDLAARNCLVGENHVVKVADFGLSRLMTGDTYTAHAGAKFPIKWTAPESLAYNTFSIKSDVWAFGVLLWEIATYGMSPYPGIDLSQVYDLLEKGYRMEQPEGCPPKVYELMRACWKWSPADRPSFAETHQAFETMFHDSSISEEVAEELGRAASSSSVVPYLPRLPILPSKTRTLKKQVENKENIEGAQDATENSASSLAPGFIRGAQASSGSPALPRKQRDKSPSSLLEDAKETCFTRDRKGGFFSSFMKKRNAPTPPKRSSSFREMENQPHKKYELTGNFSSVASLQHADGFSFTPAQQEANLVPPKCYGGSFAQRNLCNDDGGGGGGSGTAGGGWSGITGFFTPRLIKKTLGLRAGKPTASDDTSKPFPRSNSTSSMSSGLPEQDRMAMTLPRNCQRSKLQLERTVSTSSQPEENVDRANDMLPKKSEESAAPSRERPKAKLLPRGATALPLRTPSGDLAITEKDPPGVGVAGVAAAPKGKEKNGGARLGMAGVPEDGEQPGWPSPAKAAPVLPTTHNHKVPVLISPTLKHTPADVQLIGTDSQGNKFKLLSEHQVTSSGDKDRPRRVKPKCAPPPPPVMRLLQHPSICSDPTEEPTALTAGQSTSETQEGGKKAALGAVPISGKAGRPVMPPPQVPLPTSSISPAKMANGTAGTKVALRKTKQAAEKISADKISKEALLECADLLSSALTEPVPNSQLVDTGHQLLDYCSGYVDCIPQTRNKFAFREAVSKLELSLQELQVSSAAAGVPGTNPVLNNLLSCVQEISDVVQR

Row | Structure (SMILES) | inhibition [1] | inhibition [2] | inhibition [3] | inhibition [4] | inhibition [5] | inhibition [6] | inhibition [7] | inhibition [8] | inhibition [9] | inhibition [10]
1 | NCc1ccc(-c2nc(-c3ccc(Cl)c(O)c3)c(-c3ccncc3)[nH]2)cc1 | 24.2% | 12.6% | 54.6% | 6.87% | 53.1% | -0.45% | 2.22% | 9.17% | 55.8% | -4.39%
2 | NC(=O)c1ccc(-c2nc(-c3ccccn3)c(-c3ccc4c(c3)OCO4)[nH]2)cc1 | 2.56% | 1.74% | 2.37% | 1.82% | 6.95% | 1.12% | 2.39% | 1.95% | 6.03% | -3.37%
3 | CN1CCC(C(=O)Nc2n[nH]c3nnc(-c4ccccc4)cc23)CC1 | 5.74% | 1.97% | 5.41% | 2.03% | 4.42% | 2.9% | 6.61% | 0.96% | 2.58% | -5.95%
4 | COC(=O)Nc1nc2cc(Oc3ccc(NC(=O)Nc4cccc(C(=O)O)c4)cc3)ccc2[nH]1 | 15.4% | 5.1% | 7.71% | -2.66% | 6.45% | -3.78% | -1.37% | -0.6% | 3.96% | -0.47%
5 | COc1cc(C)c(NC(=O)CN(C)C)cc1Nc1nc(Nc2cccc(F)c2C(N)=O)c2cc[nH]c2n1 | 0.49% | 3.3% | -0.09% | 1.95% | 4.55% | 97.8% | 88.9% | 1.11% | -0.02% | 17.6%
6 | CC1=C(C(=O)Nc2ccc3[nH]ncc3c2)C(c2ccc(F)cc2)NC(=O)N1 (stereo not given) | 2.66% | 1.48% | 5.27% | 3.51% | 8.74% | 0.35% | 3.89% | 2.2% | 19.7% | -2.41%
7 | CC(C)=Cc1cccc2c1/C(=N/Nc1ccc(S(N)(=O)=O)cc1)C(=O)N2 | 18.2% | 4.12% | 21.9% | 2.44% | 12.7% | 2.57% | 10.4% | 3.09% | 14% | 1.02%
8 | Cn1cc(C=C2C(=O)Nc3cccnc32)c2ccccc21 | 43.9% | 10.6% | 48.7% | 7.81% | 44.7% | 5.12% | 9.81% | 3.71% | 20.9% | -2.84%
9 | CS(=O)(=O)CCNCc1ccc(-c2ccc3ncnc(Nc4ccc(OCc5cccc(F)c5)c(C(F)(F)F)c4)c3c2)o1 | 4.21% | 4.9% | 2.89% | 2.03% | 2.75% | 1.6% | 2.6% | 4.19% | 4.05% | -5.05%
10 | COc1ccc2cc(-c3c(-c4ccncc4)nc(-c4ccc([S+](C)[O-])cc4)n3C)ccc2c1 (stereo not given) | 12.1% | 1.26% | 4.12% | 2.44% | 8.87% | 1.63% | 3.57% | 2.63% | 9.3% | -6.33%
11 | CC(=O)Nc1cccc(C#Cc2cncnc2Nc2ccc(OCc3cccc(F)c3)c(Cl)c2)n1 | 2.23% | 2.32% | 1.84% | 1.24% | 4.88% | -2.16% | -2.6% | 0.55% | 3.74% | 7.46%
12 | Nc1ncnc2occ(-c3ccc(NC(=O)Nc4cc(C(F)(F)F)cc(C(F)(F)F)c4)cc3)c12 | 83.3% | 9.88% | 42.3% | 3.94% | 43.5% | 2.49% | 10.8% | 6.22% | 48.9% | -0.91%
13 | Cc1ccc(C(=O)NC2CCCCC2)cc1-c1ccc(C(=O)NCC2CC2)cc1 | -0.78% | 1.39% | 2.22% | 4.64% | 6.52% | 2.91% | 4.07% | 4.04% | 8.56% | 0.41%
14 | NC(=O)c1cccc(Nc2nccc(Nc3cccc4[nH]ncc34)n2)c1 | 25.4% | 84.1% | 98.5% | 70.2% | 84.9% | -0.3% | 15.4% | 69.1% | 88.6% | 4.05%
15 | CC1=C(C(=O)Nc2ccc3[nH]ncc3c2)C(c2ccc3ccccc3c2)CC(=O)N1 (stereo not given) | 22.1% | 4% | 5.47% | 2.85% | 7.38% | 2.78% | 7.11% | 3.07% | 8.71% | -2.62%
16 | O=C1NC(=O)C(c2ccccc2Cl)=C1Nc1cccc(O)c1 | 6.08% | 3.51% | 3.33% | 4.23% | 9.09% | 2.43% | 4.74% | 4.43% | 1.33% | -5.88%
17 | O=C1NC(=O)C(N2CCc3ccccc32)=C1c1ccc(Cl)cc1 | 1.87% | 6.01% | 5.27% | 4.41% | 7.9% | 3.63% | 4.31% | 4.83% | 8.28% | -4.63%

Row | Structure (SMILES) | inhibition [1] | inhibition [2] | inhibition [3] | inhibition [4] | inhibition [5] | inhibition [6] | inhibition [7] | inhibition [8] | inhibition [9] | inhibition [10]
18 | COc1cc2ncn(-c3cc(OCc4ccccc4Cl)c(C(N)=O)s3)c2cc1OC | 27.1% | 4.62% | 32.7% | 3.59% | 32.2% | 1.53% | 5.8% | 1.8% | 21.1% | 0.24%
19 | O=C1NC(=O)C(c2cccc(Cl)c2)=C1Nc1ccc(O)c(Cl)c1 | -0.11% | -0.8% | 2.65% | 2.51% | 7.89% | 0.73% | 4.45% | 2.29% | 8.28% | 0.38%
20 | CCCN1CCC(Oc2cc(Nc3nc(Nc4cccc(F)c4C(N)=O)c4cc[nH]c4n3)c(OC)cc2Cl)CC1 | 1.37% | 1.12% | 3.82% | 4.76% | 10.1% | 55.7% | 78.2% | 4.89% | 12.3% | 5.22%
21 | Cc1nnc(-c2ccc(C)c(-c3ccc(C(=O)Nc4cccc(C#N)c4)cc3)c2)o1 | 2.58% | 1.18% | 3.76% | 3.64% | 5.81% | 3.61% | 2.36% | 4.17% | 6.56% | -4.6%
22 | c1cnn2ncc(-c3ccnc(Nc4ccc5c(c4)OCCO5)n3)c2c1 | 35.9% | 9.16% | 36% | 7.67% | 38.7% | 3.96% | 31.7% | 7.27% | 43.9% | -2.3%
23 | [O-][S+]1CCN(Cc2ccc(-c3ccc4ncnc(Nc5ccc(OCc6ccccc6)c(F)c5)c4c3)o2)CC1 | -1.37% | 2.33% | -0.81% | 1.83% | 5.78% | 1.75% | 4.79% | 3.02% | 3.87% | -4.98%
24 | CCn1c(-c2nonc2N)nc2c(C#CC(C)(C)O)nc(CN3CCCC3)cc21 | 0.96% | 0.59% | -0.16% | 0.66% | 3.27% | -0.84% | 0.01% | 2.08% | 5.65% | 1.88%
25 | Fc1cccc(COc2ccc(Nc3ncnc4sc(-c5cccs5)cc34)cc2Cl)c1 | 0.93% | 1.7% | 3.31% | 1.23% | 6.44% | 0.25% | 0.57% | 1.27% | 5.37% | -4.04%
26 | CCCN1CCC=C(c2ccc(Nc3nc(Nc4ccccc4C(N)=O)c4cc[nH]c4n3)c(C)c2)C1 | 12.1% | 1.82% | 7.55% | 5.84% | 16.4% | 76.2% | 82.1% | 10% | 13% | 8.88%
27 | O=C(Nc1n[nH]c2nc(-c3ccco3)c(Br)cc12)C1CC1 | 26.6% | 3% | 11.5% | 5.46% | 24.1% | 1.26% | 4.4% | 3.57% | 18.4% | -6.59%
28 | CC1=C(C(=O)Nc2ccc3[nH]ncc3c2)C(c2ccc(Cl)c(Cl)c2)CC(=O)N1 (stereo not given) | 2.96% | 2.96% | 0.52% | 2.43% | 7.38% | 0.6% | 3.88% | 2.19% | 3.97% | -2.18%
29 | CCN1CCC(CC(=O)Nc2n[nH]c3nc(-c4cccs4)c(Br)cc23)CC1 | 22.7% | -0.82% | 5.45% | 2.56% | 7.83% | -2.08% | -1.3% | -0.08% | 2.5% | 1.67%
30 | COc1cc2ncn(-c3cc(O[C@@H](C)c4ccccc4Cl)c(C(N)=O)s3)c2cc1OC | 13.5% | 6.04% | 25.9% | 7.09% | 28.4% | 3.25% | 6.34% | 3.24% | 11.4% | -8.48%
31 | Nc1nc(-c2ccccn2)c(-c2ccc3ncccc3n2)s1 | 3.65% | 3.71% | 3.66% | 5.61% | 12.5% | 1.41% | 4.86% | 3.71% | 8.87% | -2.51%
32 | O=C1Nc2ccc(C(=O)c3ccco3)cc2C1=Cc1cc(Cl)c(O)c(Cl)c1 | 8.5% | 5.68% | 17.9% | 4.71% | 21.5% | 3.92% | 20.8% | 5.9% | 15.3% | -4.61%
33 | Cc1cc(O)cc(C)c1/C=C/c1cncc(-c2nn[nH]n2)c1 | 8.36% | 31.5% | 86.1% | 12.4% | 71.1% | -0.37% | 4.03% | 19.9% | 68.6% | -8.81%

Source: ChEMBL document CHEMBL1961873, “Compounds: GSK PKIS; Assays: Nanosyn kinase panel” (2012)
